# Reference: PubChem BioAssay
# Calls of active or inactive are those of the source.
# Columns and labels:
# [1] = tested on: Human papillomavirus type 1a protein E7 (residues 44-93); assay: HPV1a E7 fragment binders on microarrays, primary screen, biochemical, small-molecule microarray, residues 44-93, 635 nm fluorescence (AID 1108); details: small-molecule microarray binding, fluorescence 635 nm; higher = more signal;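 further: E7 fragment applied at 1 µg/mL in TBST for 1 h at 4 C; score combines spot fluorescence with its signal to noise ratio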
# [2] = modulators of HCV replicon luciferase signal, primary screen, HCV replication inhibitor project, Huh7 cells, luciferase reporter (AID 1109); details: 48 h, higher = more signal;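 further: huh7 hepatoma cells harbouring a luciferase neomycin HCV replicon reporter; luciferase luminescence as measure of HCV replicon replication; test concentration not given here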
# [3] = target: Left-right determination factor 2 (Homo sapiens) (UniProt O00292); assay: LEFTY2 binders on small-molecule microarrays, primary screen, biochemical, small-molecule microarray, 635 nm fluorescence scan (AID 1110); details: LEFTY2 binding, higher = more signal
# [4] = target: Calmodulin-1 (Homo sapiens) (UniProt P0DP23); assay: CALM1 binders on microarrays, EGTA buffer, profiling panel, biochemical, small-molecule microarray, Cy5-labelled CALM1 (AID 1111); details: Cy5-CALM1 binding fluorescence, higher = more signal;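 further: labelled calmodulin applied in Tris saline Tween buffer holding calcium plus EGTA and DTT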
# [5] = target: Calmodulin-1 (Homo sapiens) (UniProt P0DP23); assay: calcium-bound CALM1 binders on microarrays, profiling panel, artefact control for SMM control-protein annotation, biochemical, small-molecule microarray, Cy5-labelled CALM1, plus calcium (AID 1112); details: Cy5-CALM1 binding fluorescence, higher = more signal;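 further: score merges spot fluorescence with signal to noise from triplicate slides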
# [6] = small-molecule microarray binders of probe aWnt5a, primary screen, biochemical, biotinylated probe, 635/667 nm fluorescence (AID 1113); details: higher = more signal;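 further: score merges 667 nm fluorescence intensity with signal-to-noise per printed feature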
# [7] = small-molecule microarray binders of probe aShh, primary screen, biochemical, biotinylated probe, 635/667 nm fluorescence (AID 1114); details: higher = more signal;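 further: probe is biotin-labelled aShh protein from a stem cell growth factor screen; measures binding of labelled protein to compounds printed on the slide; score merges feature fluorescence at 667 nm with signal-to-noise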
# [8] = small-molecule microarray binders of probe aNog, primary screen, biochemical, biotinylated probe, 635/667 nm fluorescence (AID 1115); details: higher = more signal;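 further: probe is biotinylated aNog protein used at 0.15 µg/mL for 1 h at 4 C; z-score combines 667 nm fluorescence of each spot with its signal to noise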
# [9] = target: Torsin-1A-interacting protein 1 (Homo sapiens) (UniProt Q5JTV8); assay: LAP1 binders from COS7 cell lysate, primary screen, small-molecule microarray, 635/667 nm fluorescence (AID 1116); details: COS7-hLAP1 lysate binding, 635 nm fluorescence, higher = more signal
# [10] = target: Alpha-bungarotoxin (Bungarus multicinctus) (UniProt P60615); assay: alpha-bungarotoxin binders on microarray, profiling panel, artefact control for SMM control protein annotation, biochemical, small-molecule microarray, Alexa647 label, 635/667 nm fluorescence (AID 1117); details: alpha-BTX-A647 binding fluorescence, higher = more signal
# [11] = target: Albumin (Bos taurus) (UniProt P02769); assay: bovine serum albumin binders on microarray, profiling panel, artefact control for SMM control protein annotation, biochemical, small-molecule microarray, Alexa647 label, 635/667 nm fluorescence (AID 1118); details: BSA-A647 binding, fluorescence 635 nm, higher = more signal;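 further: score merges 667 nm emission intensity and signal-to-noise per printed compound spot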
# [12] = small-molecule microarray binders of probe aXIP, primary screen, biochemical, NeuroSMM set, 635/667 nm fluorescence (AID 1119); details: higher = more signal, called active from +8 up or from −8 down;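 further: probe is the protein aXip251-270 applied at 1 µg/mL to compound-printed slides; binding of probe to printed compounds measured as 667 nm fluorescence plus signal to noise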
# [13] = small-molecule binders of probe aNOTCH3, primary screen, biochemical, small-molecule microarray, 635/667 nm fluorescence (AID 1120); details: higher = more signal;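 further: probe is a biotin-tagged antibody raised against NOTCH3 rather than NOTCH3 protein; score merges spot fluorescence near 667 nm with spot signal to noise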
# [14] = small-molecule binders of probe aNOTCH2, primary screen, biochemical, small-molecule microarray, 635/667 nm fluorescence (AID 1121); details: higher = more signal;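 further: score merges feature fluorescence read at 667 nm with its signal to noise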
# [15] = target: Carbonic anhydrase 2 (Homo sapiens) (UniProt P00918); assay: CAII small-molecule binders, profiling panel, biochemical, small-molecule microarray, Alexa647-labelled CAII (AID 1122); details: CAII-A647 binding fluorescence, higher = more signal
# [16] = COS7 lysate on small-molecule microarray, probe aHis, 635 nm (AID 1123); details: COS7 cell lysate, fluorescence, higher = more signal;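 further: z-score combines 667nm fluorescence intensity with signal-to-noise per printed compound spot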
# [17] = compound binding in COS7 lysate, probe aLAP1, primary screen, cell lysate, small-molecule microarray (AID 1124); details: probe aLAP1, fluorescence, higher = more signal;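 further: lysate comes from COS7 cells expressing LAP1 and is applied at 0.3 µg/mL; score merges spot fluorescence near 667 nm with signal-to-noise over triplicate slides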
# [18] = tested on: Sam68 (KHDRBS1); assay: Sam68 small-molecule binders, primary screen, biochemical, small-molecule microarray, 635 nm fluorescence (AID 1125); details: small-molecule microarray binding, higher = more signal;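 further: score merges 667 nm channel intensity with signal to noise over triplicate slides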
# [19] = tested on: Chordin-like protein 2 (CHRDL2); assay: CHRDL2 small-molecule binders, primary screen, biochemical, small-molecule microarray, 635 nm fluorescence (AID 1126); details: small-molecule microarray binding, fluorescence 635 nm; higher = more signal;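 further: printed compound slides probed with Chrdl2 protein at 4 µg/mL for 1 h at 4 C; score merges 667 nm emission intensity with signal to noise over three replicate slides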
# [20] = target: Concanavalin-A (Canavalia ensiformis) (UniProt P02866); assay: ConA small-molecule binders, primary screen, artefact control for SMM control protein annotation, biochemical, small-molecule microarray, Alexa647 label, 635 nm (AID 1127); details: ConA-A647 binding fluorescence, higher = more signal;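 further: z combines 667 nm emission intensity with signal-to-noise across three replicate slides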
# Sequence of Concanavalin-A (Canavalia ensiformis) (P02866 whole entry, looked up): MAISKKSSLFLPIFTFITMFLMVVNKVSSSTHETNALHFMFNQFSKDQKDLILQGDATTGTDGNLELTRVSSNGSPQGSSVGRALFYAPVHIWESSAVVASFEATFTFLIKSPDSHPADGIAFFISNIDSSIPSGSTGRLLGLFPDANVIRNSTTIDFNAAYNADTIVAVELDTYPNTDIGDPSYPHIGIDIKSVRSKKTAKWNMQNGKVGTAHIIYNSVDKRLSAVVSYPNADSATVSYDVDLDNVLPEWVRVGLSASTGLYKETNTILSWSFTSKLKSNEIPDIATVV
# Sequence of Left-right determination factor 2 (Homo sapiens) (O00292 whole entry, looked up): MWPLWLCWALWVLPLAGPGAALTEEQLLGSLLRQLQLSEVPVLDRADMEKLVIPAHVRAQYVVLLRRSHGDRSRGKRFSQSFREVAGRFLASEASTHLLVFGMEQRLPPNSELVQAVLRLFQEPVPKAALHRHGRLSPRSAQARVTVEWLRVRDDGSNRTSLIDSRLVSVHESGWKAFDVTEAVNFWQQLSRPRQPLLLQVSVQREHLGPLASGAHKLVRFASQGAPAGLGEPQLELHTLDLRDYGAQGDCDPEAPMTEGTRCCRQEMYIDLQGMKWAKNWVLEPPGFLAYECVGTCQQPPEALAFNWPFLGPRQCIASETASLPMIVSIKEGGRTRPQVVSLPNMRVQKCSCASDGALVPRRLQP
# Sequence of Torsin-1A-interacting protein 1 (Homo sapiens) (Q5JTV8 whole entry, looked up): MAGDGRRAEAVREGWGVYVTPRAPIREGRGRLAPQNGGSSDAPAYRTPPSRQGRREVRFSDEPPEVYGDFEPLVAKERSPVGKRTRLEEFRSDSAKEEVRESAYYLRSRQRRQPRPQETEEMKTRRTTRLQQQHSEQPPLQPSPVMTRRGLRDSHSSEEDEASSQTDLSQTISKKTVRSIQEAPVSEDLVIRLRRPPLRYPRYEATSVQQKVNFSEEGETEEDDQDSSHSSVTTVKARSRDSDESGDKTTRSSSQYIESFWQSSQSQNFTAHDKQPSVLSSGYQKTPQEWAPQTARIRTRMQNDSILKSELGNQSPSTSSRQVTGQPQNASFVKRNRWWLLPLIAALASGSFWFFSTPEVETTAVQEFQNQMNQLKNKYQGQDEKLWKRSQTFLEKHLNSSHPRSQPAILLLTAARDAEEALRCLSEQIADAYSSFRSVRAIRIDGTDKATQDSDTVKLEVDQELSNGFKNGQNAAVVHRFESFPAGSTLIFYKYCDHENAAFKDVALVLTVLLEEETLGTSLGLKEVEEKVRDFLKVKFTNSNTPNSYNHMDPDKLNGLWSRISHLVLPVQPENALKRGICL
# Sequence of Alpha-bungarotoxin (Bungarus multicinctus) (P60615 whole entry, looked up): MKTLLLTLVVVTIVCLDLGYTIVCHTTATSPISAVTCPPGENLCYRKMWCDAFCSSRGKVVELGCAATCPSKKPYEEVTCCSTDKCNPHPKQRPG
# Sequence of Albumin (Bos taurus) (P02769 whole entry, looked up): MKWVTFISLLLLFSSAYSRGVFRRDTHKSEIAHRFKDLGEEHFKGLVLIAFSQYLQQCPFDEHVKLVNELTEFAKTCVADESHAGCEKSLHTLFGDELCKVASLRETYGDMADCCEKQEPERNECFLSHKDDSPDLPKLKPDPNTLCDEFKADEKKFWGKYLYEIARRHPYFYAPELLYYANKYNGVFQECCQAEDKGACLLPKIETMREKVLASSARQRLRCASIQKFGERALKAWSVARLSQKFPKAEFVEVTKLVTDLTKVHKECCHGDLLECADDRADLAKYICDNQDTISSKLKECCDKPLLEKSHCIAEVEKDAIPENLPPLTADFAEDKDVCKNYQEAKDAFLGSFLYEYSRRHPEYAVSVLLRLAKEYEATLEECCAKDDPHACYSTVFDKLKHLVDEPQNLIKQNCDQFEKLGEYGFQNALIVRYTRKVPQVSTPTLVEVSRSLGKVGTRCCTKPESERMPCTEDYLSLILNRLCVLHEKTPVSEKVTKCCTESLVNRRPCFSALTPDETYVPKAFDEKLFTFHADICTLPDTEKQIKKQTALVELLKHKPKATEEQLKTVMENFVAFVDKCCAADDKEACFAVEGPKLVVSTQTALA
Compound,composite z-score [1],z-score [2],composite z-score [3],composite z-score [4],composite z-score [5],composite z-score [6],composite z-score [7],composite z-score [8],composite z-score [9],composite z-score [10],composite z-score [11],composite Z-score [12],composite z-score [13],composite z-score [14],composite z-score [15],composite z-score [16],composite z-score [17],composite z-score [18],composite z-score [19],composite z-score [20]
CC(C)C[C@@H]1NC(=O)[C@H](CC(C)C)NC(=O)[C@@]23C(=O)N[C@@H](Cc4ccccc4)C2[C@H](C)[C@@]2(C)O[C@H]2C3/C=C/CC/C=C/CNC1=O (stereo not given in full),1.34,-1.24,0.521,0.102,-0.747,-0.101,-0.221,-0.261,0.292,0.683,0.734,-0.392 (inactive),-0.0657,-0.118,0.578,0.268,-0.219,1.05,0.702,1.02
O=C1O[C@H](c2ccccc2)[C@H](c2ccccc2)N2[C@H]1[C@@H](C(=O)Nc1nc3ccccc3s1)[C@]1(C(=O)Nc3ccc(C#CC4=CCCCC4)cc31)[C@H]2c1ccccc1OCCO,1.35,-1.67,0.59,1.31,0.149,-0.0714,-0.263,0.184,0.715,1.04,0.581,0.329 (inactive),0.0452,-0.14,0.23,0.834,-0.189,1.3,0.497,1
CN(C)CCCC[C@@H]1NC(=O)[C@@H]2C[C@H](C(=O)NCCCCCNC(=O)CS)[C@H](c3ccc(O)cc3)N2C1=O,0.664,0.873,1.17,0.0884,1.25,-0.124,0.199,0.498,0.761,1.65,0.885,0.0077 (inactive),0.0261,-0.0976,0.58,1.18,0.24,0.697,1.07,1.15
COC(=O)C1=C(C)N(Cc2ccccc2)c2c(C(=O)OC)c(C(=O)OC)c(C(=O)OC)c(=O)n2[C@@H]1c1ccccc1,-0.316,0.0883,0.431,1.61,0.141,-0.0806,-0.221,-0.0286,0.812,0.732,0.8,0.242 (inactive),0.116,-0.0158,0.0478,0.247,0.763,0.383,-0.0328,0.641
CCCNC(=O)[C@@]1(Sc2ccc(C)cc2)CC(=O)N(Cc2ccccc2Cl)[C@@H]1c1ccc(CO)cc1,0.658,-2.42,0.546,0.857,1.03,-0.0478,0.0407,0.0021,0.574,2.05,0.694,0.165 (inactive),0.308,-0.0906,0.572,1.67,1.2,1.31,0.725,1.12
O=C1O[C@@H](c2ccccc2)[C@@H](c2ccccc2)N2[C@@H](c3ccccc3OCCO)[C@]3(C(=O)Nc4ccc(C#CC5=CCCCC5)cc43)[C@@H](C(=O)O)[C@H]12,0.799,-2.28,0.0802,1.7,0.957,-0.0539,0.13,0.0014,0.612,1.77,0.664,-0.114 (inactive),0.0563,-0.0391,0.549,1.67,0.659,1.33,-0.241,1.08
COC(=O)C[C@H]1O[C@]2(C(=O)N(Cc3ccccc3)c3ccc(I)cc32)[C@@H](C)[C@@H]1[Si](C)(C)c1ccc(OC)cc1,-1.02,0.486,-0.0651,0.267,0.286,-0.0462,0.0062,-0.208,-0.267,0.13,0.298,0.167 (inactive),-0.185,-0.0956,-0.228,-0.322,-0.0227,-0.879,0.0477,-0.0276
C[C@@H]1C=CCC(=O)OC[C@H]2O[C@@H](C=C[C@@H]2O)[C@H](C)C=CCC(=O)OC[C@H]2O[C@H]1C=C[C@@H]2O,0.14,-0.541,1.53,-0.365,-2.23,0.275,0.186,0.854,0.196,-0.22,-0.581,1.21 (inactive),0.716,-0.0318,-0.227,-0.268,-0.725,0.65,1.58,-0.343
CO[C@@H]1COC(=O)CC=C[C@H](C)COC(=O)[C@H](Cc2ccccc2)NC(=O)CC=C[C@H]1C,-0.416,1.06,1.31,-1.59,-2.38,-0.288,0.0048,-0.547,-0.0955,-1.36,-2.04,0.772 (inactive),-0.162,-0.167,-0.155,-0.596,0.0055,0.294,1.53,-0.651
O=C(NCC(O)CO)[C@]1(Cc2ccccc2)N=C(c2ccc(OCCCO)cc2)O[C@@H]1c1ccccc1 (stereo not given in full),0.679,-0.378,-1.48,2.61,1.31,0.225,-0.0642,1.68,2.64,2.27,0.974,0.749 (inactive),0.101,0.257,0.366,3.43,0.634,1.03,-1.93,0.922
C[C@@H]1CC[C@H]2C(=O)N3CCC[C@H]3C(=O)N2[C@H]1c1ccc(Br)cc1,0.175,0.673,0.267,-0.243,-0.558,-0.212,-0.0769,-0.307,0.324,-0.179,-0.295,0.734 (inactive),-0.261,-0.174,-0.213,0.233,0.123,-0.0235,0.536,-0.377
